# An excerpt weighted towards active compounds, which were near 8% of everything screened.
# HT1080 IDH1KD tx: qHTS for induction of synthetic lethality in tumor cells producing 2HG: qHTS for the HT-1080-IDH1KD cell line; AID 686971, 2013; HT-1080 IDH1 knockdown viability, ATP luminescence, 48 h; Potency, µM (highest dose often 46.1 µM), without a hit: at the top dose activity, negative = toxicity, actives largely listed as cytotoxic; hit rate 2% among 360,000;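 further: 0% = DMSO wells and -100% = cell-free medium wells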
#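 Viability of IDH1-knockdown HT-1080 fibrosarcoma cells was assessed by CellTiter-Glo after 48 h at 37 °C with titrated compound; concentration-effect curves were classified by fit quality and response size.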
# HT1080NT lethal: qHTS for induction of synthetic lethality in tumor cells producing 2HG: qHTS for the HT-1080-NT fibrosarcoma cell line; HT-1080-NT fibrosarcoma viability, CellTiter-Glo ATP luminescence, 48 h; hit rate 1.6% among 360,000; Potency, µM (doses to about 46.1 µM), for the others: top-dose activity, negative = less viability, usual class: cytotoxic;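 further: NT is the 2HG producing partner of a matched IDH1 knockdown line; 0% = DMSO-treated cells and -100% = media-only wells without cells; nearly all actives have a fitted effect of over 55% in size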
#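 Compounds were tested in concentration-response format on HT-1080-NT cells for 48 hours at 37 degrees C. Cell viability came from CellTiter-Glo luminescence; curves were classified by r2, response magnitude and activity.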
# MCF10A rerep: A quantitative high throughput screen for small molecules that induce DNA re-replication in MCF 10a normal breast cells; MCF 10A DNA re-replication, Hoechst nuclear intensity, 48 h; Potency, µM (doses to about 46.1 µM), for inactives: at the top dose activity, positive = re-replication, hits mostly activators; hit rate 2.9% among 350,000; AID 624296, 2012; further: % of control where 0% means no effect; nearly all actives have a fitted effect of over 50% in size
# KB-V1 MDR tox: qHTS assay for MDR1-selective chemotherapeutics: Primary screen using the drug-selected MDR subline cells KB-V1; hit rate 3.4% among 400,000; KB-V1 MDR cells viability, CellTiter-Glo, 72 h; AID 1347076, 2019; Potency, µM (series often up to 46.1 µM), actives largely listed as cytotoxic; further: on the % scale 0 is the no-effect control and ±100 the full control effect; nearly all actives have a fitted effect of over 60% in size
#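 Potencies derive from concentration-effect curves fitted to normalized luminescence (CellTiter-Glo) of KB-V1 cells treated for 72 h at 37 degrees C in phenol-red-free DMEM containing 10% FBS.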
# KB-3-1 cytotox: qHTS assay for MDR1-selective chemotherapeutics: Primary screen using the parental adenocarcinoma cell KB-3-1. KB-3-1 viability, CellTiter-Glo ATP luminescence, 72 h. Potency, µM (series often up to 46.1 µM), actives largely listed as cytotoxic. hit rate 1.4% among 400,000; further: on the % scale 0 is the no-effect control and ±100 the full control effect; nearly all actives have a fitted effect of over 60% in size
#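 KB-3-1 parental drug-naive adenocarcinoma cells in DMEM/10% FBS, incubated 72 h at 37 C with pin-transferred compounds across a concentration series. Viability by CellTiter-Glo luminescence; concentration-response curves fitted after normalization.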
# SW480 rerep: A quantitative high throughput screen for small molecules that induce DNA re-replication in SW480 colon adenocarcinoma cells; hit rate 1.8% among 340,000; SW480 DNA re-replication, Hoechst DNA content imaging, 48 h; Potency, µM (highest dose often 46.1 µM), for the others: at the top dose re-replication activation, most hits filed as activators; further: % of control where 0% means no effect; nearly all actives have a fitted effect of over 55% in size
#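 Image-based DNA-content assay: after two days of treatment, nuclei were labelled with the DNA dye Hoechst and imaged, and hits were compounds raising the count of nuclei showing high fluorescence intensity.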
# An asterisk follows results filed as active; i = inactive; ? = inconclusive; . = not tested or not shown; ! = not confirmed by another sample; [ ] = dose if it differs, or a comment. The call rests on the fitted dose curve; in most records, active means well fitted curve in the direction sought with a large enough effect; inconclusive means small, poorly fitted or top-dose-only effect, or another doubt; inactive means no such curve, though single readings can be large; an effect the other way counts as inactive or inconclusive. Potency means the concentration at half of the fitted maximal effect.
SMILES,HT1080 IDH1KD tx,HT1080NT lethal,MCF10A rerep,KB-V1 MDR tox,KB-3-1 cytotox,SW480 rerep
CCc1cccc(NC(=O)Cn2c(=O)n3nc(-c4cccc(F)c4)nc3c3ccccc32)c1,.,.,.,i,i,.
COc1cc(/C=N/NC(N)=S)cc(Br)c1OCc1ccccc1F,-19.4%,-9.9%,?,18.4µM*,i,5.5%
O=C(O)[C@@H](O)[C@@H](O)[C@H](O)C(=O)CO,.,.,10.7%,.,.,2.1%
CCN(CC)CCCNC(=O)Cc1csc2nc(-c3ccc(Cl)cc3)cn12,.,.,.,i,i,.
Cc1ccc(NC(=O)C(=O)NCC(c2cccnc2)N2CCc3ccccc3C2)cc1 (stereo not drawn),.,.,.,i,i,.
O=C(c1cccc(S(=O)(=O)N2CCCC2)c1)N1CCN(c2ccccc2F)CC1,-5.5%,0.3%,23.5%,6.51µM*,i,-3.7%
COc1cccc2sc(N(CCCN(C)C)C(=O)c3ccc(S(=O)(=O)N4CCc5ccccc5C4)cc3)nc12,?,?,?,i,i,?
COc1ccc(-c2c(C#Cc3ccc(N(C)C)cc3)c3ccccc3n2C)cc1,-11.7%,-1.6%,?,i,i,?
Cc1nn2c(NCCCn3ccnc3)cc(C(C)C)nc2c1-c1ccccc1,?,14.6µM*,-9.0%,?,i,-35.4%
Cc1cc(C)cc(N2CC(O)=C(c3nc4ccccc4c(=O)[nH]3)C2=N)c1,-14.8%,-20.1%,?,?,14.6µM*,?
CCOC(=O)c1cccc(NC(=O)c2ccc3snnc3c2)c1,.,.,.,?,i,.
CN1/C(=C\C(=O)CSc2nnc(N)s2)C(C)(C)c2ccccc21,-22.6%,0.0%,?,i,i,-3.4%
Cc1ccc(CN(Cc2cc3cc4c(cc3[nH]c2=O)OCCO4)Cc2nnnn2Cc2ccco2)cc1,?,-29.0%,?,14.6µM*,i,?
Nc1nnc(SCC(=O)Nc2cccc(F)c2)s1,.,.,.,i,i,.
COC(=O)/C=C\C(C#N)(C#N)N=Cc1ccc(OC)cc1,5.8µM*,?,13µM*,i,?,6.51µM*
CCOC(=O)C1=C(C)Nc2nc(SC)nn2C1c1ccc(C(=O)OC)cc1 (stereo not drawn),8.9%,1.6%,-0.7%,5.8µM*,i,-3.6%
Cc1ccccc1C(=O)Nc1nnc(S(=O)(=O)N2CCc3ccccc32)s1,.,.,.,i,i,.
Cc1ccccc1CN1C(=O)c2ccccc2C1c1nnnn1-c1ccc2c(c1)OCCO2 (stereo not drawn),3.26µM*,3.66µM*,.,5.8µM*,2.91µM*,.
CCOC(=O)c1cccc(Nc2c3c(nc4ccccc24)CCC3)c1,.,.,.,?,i,.
Cc1oc(-c2ccc(-c3ccccc3)cc2)nc1CN(CCO)C(C)C,23.1µM*,?,?,i,i,3.1%
CCCOc1c(Br)cc(C2C3=C(CCCC3=O)N(C)C3=C2C(=O)CCC3)cc1OC,-3.1%,-2.1%,-1.6%,?,i,?
COc1ccccc1NC(=O)COc1ccc(/C=N/NC(=O)CSCc2cc(C)cc(C)c2)cc1,?,?,18.4µM*,i,i,-2.9%
O=C(Oc1ccc(F)cc1)c1cccnc1,20.5%,3.3%,0.0%,i,i,-13.5%
O=C(Nc1cccn(Cc2c(Cl)cccc2Cl)c1=O)c1c(Cl)cccc1Cl,-9.1%,-8.3%,2.3%,3.66µM*,20.6µM*,20.2%
CC(/C=N/n1cnnc1)=C\c1ccccc1,15.8%,12.3%,1.4%,1.84µM*,5.17µM*,-3.3%
SMILES,HT1080 IDH1KD tx,HT1080NT lethal,MCF10A rerep,KB-V1 MDR tox,KB-3-1 cytotox,SW480 rerep
COc1cc(/C=C/c2cncc(/C=C/c3cc(OC)c(OC)c(OC)c3)c2)cc(OC)c1OC,.,.,.,i,i,.
Nc1ccc(C#Cc2ccc3c(=O)c4ccccc4oc3c2)cc1,-15.5%,-1.3%,?,?,i,16.4µM*
CCCCCCCC[n+]1cccc(C(=O)N(CC)CC)c1,-5.3%,4.7%,14.6%,i,i,?
COc1ccc2nc(C)cc(SCC(=O)Nc3c(C)cccc3C)c2c1,11.5%,2.2%,0.5%,?,i,-4.3%
O=c1cc(CSc2nnc(Nc3ccccc3F)s2)nc2sccn12,18.4µM*,?,?,16.4µM*,?,?
Cc1ccc(-n2cc(C(=O)Oc3ccc(F)cc3)c3ccccc3c2=O)cc1,.,.,.,i,i,.
O=C(NC1CCCC1)c1ccc(CSCc2ccccc2F)o1,-11.6%,8.8%,17.4%,14.6µM*,i,-3.9%
CCOC(=O)C1CCCN(C(=S)Nc2ccc(Nc3ccccc3)cc2)C1 (stereo not drawn),-2.2%,-16.2%,2.0%,i,i,-10.3%
CCNC(=S)N(Cc1cc2c(C)ccc(C)c2[nH]c1=O)C1CCCC1,0.0%,-9.2%,?,i,?,3.66µM*
Cc1nc(SCc2nc3ccc(C(F)(F)F)cc3[nH]2)c2oc3ccccc3c2n1,.,.,?,i,16.4µM*,6.4%
COC(=O)c1ccc2nc(Nc3nc4c(F)cc(F)cc4s3)sc2c1,-4.7%,-10.3%,2.31µM*,i,?,0.231µM*
CC(C)OCCCN1C(=O)c2[nH]nc(-c3ccccc3O)c2C1c1cccc(Cl)c1 (stereo not drawn),?,?,?,16.4µM*,?,?
COc1ccc(-c2nn(-c3ccccc3)cc2/C=N/O)cc1OC,-0.7%,-10.1%,16.4µM*,i,i,?
COc1ccc(-c2csc(N(CCCN(C)C)C(=O)c3ccccc3C)n2)cc1,?,?,-0.5%,i,i,?
O=c1c2ccccc2ncn1Cc1nc2ccccc2s1,1.0%,6.4%,21.3%,i,i,-2.4%
Cc1ccc(/C=C(\C#N)c2nn(-c3ccccc3)c(N)c2C#N)cc1,-9.7%,-5.6%,?,20.6µM*,i,-15.7%
Cc1ccc(CCNC(=O)c2ccc3c(c2)c(C)c(C)n3Cc2ccccc2)cc1,.,.,.,i,i,.
